{"source": "the supplement of paper PMC8728848", "binders": {"B1": {"name": "PX9937D-bvu-500-26-500 (Bacteroides vulgatus) (protein)", "chain": "DPVSDITDLNYWKTPEQFDSFVFGLHSRFRSHSWNMFLLGEARSDVFGGIPFGGEATQGMERFPYNTLNAENPGISGFGDLYQNINQMNLFISRTLHTDVLTESARNYYLGQVYGLRAYYMYQLYRSWGDVVFTEEPSLGFEVGKLAKAATPAAEIFEQVKKDIESSLSYFGSDYTIKEKKSLWSKAATLMLKADVYLWSAHRDGGEGDARTAKNALVDIQNNISRSNLDLMDTYQGVFAYDNKGNKEIIFTIHNELFEYNLWNGNNDLFPQADYLGKFYNADGTLINTSVENNFGIMRLMVKLENFKKFLPGDTRRDVTLKDVYNKVENGKLELVGVYPHKYWGVMNGSTRVRCDDYPIYRYSDLLLMLAEAKVLLGEDPATEINRVRRRAFGDAYDASTVGFPNQEVDKRPADAVLQERLFEFMLEGKRWYDLRRFGDSYVLDYTPAEPARLLWPINQGALTNNPLLKQTVGY"}}, "test_in_all_cases": "glycan array binding signal (z-score within array); higher = stronger binding", "settings_in_all_cases": "glycan notation: IUPAC condensed, linker removed", "key": {"[1]": {"target": "GalNAc(b1-3)GlcNAc", "how_it_was_run": "(§1)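 The binding signal is a Z-score computed within each array. Data were drawn from 3228 arrays in the Consortium for Functional Glycomics database, restricted to those with a known protein sequence. Scores were averaged over arrays of the same protein sequence at different concentrations or buffers, and over linkers, and negative values can be taken as non-binding.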"}, "[2]": {"target": "Glc(a1-6)Glc(a1-6)Glc(a1-6)Glc", "how_it_was_run": "as §1"}, "[3]": {"target": "GlcNAc(a1-4)Gal(b1-3)GlcNAc", "how_it_was_run": "as §1"}, "[4]": {"target": "GlcNAc(b1-2)Man(a1-3)[GlcNAc(b1-2)Man(a1-6)]Man(b1-4)GlcNAc(b1-4)[Fuc(a1-6)]GlcNAc", "how_it_was_run": "as §1"}, "[5]": {"target": "GlcNAc(b1-3)Gal(b1-4)GlcNAc(b1-3)Gal(b1-4)GlcNAc(b1-3)Gal(b1-4)GlcNAc(b1-3)Gal(b1-4)GlcNAc(b1-2)Man(a1-3)[GlcNAc(b1-3)Gal(b1-4)GlcNAc(b1-3)Gal(b1-4)GlcNAc(b1-3)Gal(b1-4)GlcNAc(b1-3)Gal(b1-4)GlcNAc(b1-2)Man(a1-6)]Man(b1-4)GlcNAc(b1-4)[Fuc(a1-6)]GlcNAc", "how_it_was_run": "as §1"}, "[6]": {"target": "GlcNAc(b1-4)GlcNAc(b1-4)GlcNAc", "how_it_was_run": "as §1"}, "[7]": {"target": "GlcNAc(b1-4)GlcNAc(b1-4)GlcNAc(b1-4)GlcNAc(b1-4)GlcNAc", "how_it_was_run": "as §1"}, "[8]": {"target": "GlcNAc(b1-6)Gal(b1-4)GlcNAc", "how_it_was_run": "as §1"}, "[9]": {"target": "GlcNAc(b1-6)GalNAc", "how_it_was_run": "as §1"}, "[10]": {"target": "Neu5Ac(a2-3)Gal(b1-3)GalNAc", "how_it_was_run": "as §1"}, "[11]": {"target": "Neu5Ac(a2-3)Gal(b1-3)GalNAc(b1-4)[Neu5Ac(a2-3)]Gal(b1-4)Glc", "how_it_was_run": "as §1"}, "[12]": {"target": "Neu5Ac(a2-3)Gal(b1-4)GlcNAc(b1-2)Man", "how_it_was_run": "as §1"}, "[13]": {"target": "Neu5Ac(a2-3)Gal(b1-4)GlcNAc(b1-2)Man(a1-3)[Neu5Ac(a2-3)Gal(b1-4)GlcNAc(b1-2)Man(a1-6)]Man(b1-4)GlcNAc(b1-4)[Fuc(a1-6)]GlcNAc", "how_it_was_run": "as §1"}, "[14]": {"target": "Neu5Ac(a2-3)Gal(b1-4)GlcNAc(b1-2)[Neu5Ac(a2-3)Gal(b1-4)GlcNAc(b1-4)]Man(a1-3)[GlcNAc(b1-4)][Neu5Ac(a2-3)Gal(b1-4)GlcNAc(b1-2)[Neu5Ac(a2-3)Gal(b1-4)GlcNAc(b1-6)]Man(a1-6)]Man(b1-4)GlcNAc(b1-4)GlcNAc", "how_it_was_run": "as §1"}, "[15]": {"target": "Neu5Ac(a2-3)Gal(b1-4)GlcNAc(b1-3)Gal(b1-4)GlcNAc(b1-2)Man(a1-3)[Neu5Ac(a2-3)Gal(b1-4)GlcNAc(b1-3)Gal(b1-4)GlcNAc(b1-2)Man(a1-6)]Man(b1-4)GlcNAc(b1-4)GlcNAc", "how_it_was_run": "as §1"}, "[16]": {"target": "Neu5Ac(a2-3)Gal(b1-4)[Fuc(a1-3)]GlcNAc(b1-2)Man", "how_it_was_run": "as §1"}, "[17]": {"target": "Neu5Ac(a2-3)Gal6S(b1-4)GlcNAc", "how_it_was_run": "as §1"}, "[18]": {"target": "Neu5Ac(a2-6)Gal(b1-4)GlcNAc(b1-2)Man(a1-3)[GlcNAc(b1-2)Man(a1-6)]Man(b1-4)GlcNAc(b1-4)GlcNAc", "how_it_was_run": "as §1"}, "[19]": {"target": "Neu5Ac(a2-6)Gal(b1-4)GlcNAc(b1-3)Gal(b1-4)GlcNAc(b1-2)Man(a1-3)[Neu5Ac(a2-6)Gal(b1-4)GlcNAc(b1-3)Gal(b1-4)GlcNAc(b1-2)Man(a1-6)]GalNAc", "how_it_was_run": "as §1"}, "[20]": {"target": "Neu5Ac(a2-6)Gal(b1-4)GlcNAc(b1-3)Gal(b1-4)GlcNAc(b1-3)GalNAc", "how_it_was_run": "as §1"}, "[21]": {"target": "Neu5Ac(a2-6)Gal(b1-4)GlcNAc(b1-3)Gal(b1-4)GlcNAc(b1-6)[Gal(b1-3)]GalNAc", "how_it_was_run": "as §1"}, "[22]": {"target": "Neu5Ac(a2-6)Gal(b1-4)GlcNAc(b1-3)Gal(b1-4)[Fuc(a1-3)]GlcNAc(b1-3)Gal(b1-4)[Fuc(a1-3)]GlcNAc", "how_it_was_run": "as §1"}, "[23]": {"target": "Neu5Ac(a2-6)GlcNAc(b1-4)GlcNAc(b1-4)GlcNAc", "how_it_was_run": "as §1"}, "[24]": {"target": "Neu5Ac(a2-8)Neu5Ac(a2-3)Gal(b1-4)GlcNAc", "how_it_was_run": "as §1"}, "[25]": {"target": "Neu5Ac(a2-8)Neu5Ac(a2-3)[Gal(b1-3)GalNAc(b1-4)]Gal(b1-4)Glc", "how_it_was_run": "as §1"}, "[26]": {"target": "Neu5Ac(a2-8)Neu5Gc(a2-3)Gal(b1-4)GlcNAc", "how_it_was_run": "as §1"}, "[27]": {"target": "Neu5Ac9Ac(a2-3)Gal(b1-3)GlcNAc", "how_it_was_run": "as §1"}, "[28]": {"target": "Neu5Gc(a2-8)Neu5Gc(a2-3)Gal(b1-4)GlcNAc(b1-3)Gal(b1-4)GlcNAc", "how_it_was_run": "as §1"}}, "note": "About 410 targets per protein were measured; listed, in parts, are those with the strongest signals and a random draw of the rest."}
{"binder": "B1", "values": [{"measurement": "glycan array binding signal (z-score)", "setting": "[1]", "result": -0.418}, {"measurement": "glycan array binding signal (z-score)", "setting": "[2]", "result": -0.405}, {"measurement": "glycan array binding signal (z-score)", "setting": "[3]", "result": -0.056}, {"measurement": "glycan array binding signal (z-score)", "setting": "[4]", "result": -0.178}, {"measurement": "glycan array binding signal (z-score)", "setting": "[5]", "result": -0.298}, {"measurement": "glycan array binding signal (z-score)", "setting": "[6]", "result": -0.41}, {"measurement": "glycan array binding signal (z-score)", "setting": "[7]", "result": -0.558}, {"measurement": "glycan array binding signal (z-score)", "setting": "[8]", "result": 0.08}, {"measurement": "glycan array binding signal (z-score)", "setting": "[9]", "result": 0.455}, {"measurement": "glycan array binding signal (z-score)", "setting": "[10]", "result": -0.219}, {"measurement": "glycan array binding signal (z-score)", "setting": "[11]", "result": -0.308}, {"measurement": "glycan array binding signal (z-score)", "setting": "[12]", "result": -0.574}, {"measurement": "glycan array binding signal (z-score)", "setting": "[13]", "result": -0.13}, {"measurement": "glycan array binding signal (z-score)", "setting": "[14]", "result": -0.306}, {"measurement": "glycan array binding signal (z-score)", "setting": "[15]", "result": 0.163}, {"measurement": "glycan array binding signal (z-score)", "setting": "[16]", "result": 0.114}, {"measurement": "glycan array binding signal (z-score)", "setting": "[17]", "result": -0.307}, {"measurement": "glycan array binding signal (z-score)", "setting": "[18]", "result": -0.121}, {"measurement": "glycan array binding signal (z-score)", "setting": "[19]", "result": 4.23}, {"measurement": "glycan array binding signal (z-score)", "setting": "[20]", "result": -0.414}, {"measurement": "glycan array binding signal (z-score)", "setting": "[21]", "result": 0.256}, {"measurement": "glycan array binding signal (z-score)", "setting": "[22]", "result": 0.021}, {"measurement": "glycan array binding signal (z-score)", "setting": "[23]", "result": 0.037}, {"measurement": "glycan array binding signal (z-score)", "setting": "[24]", "result": -0.636}, {"measurement": "glycan array binding signal (z-score)", "setting": "[25]", "result": -0.284}, {"measurement": "glycan array binding signal (z-score)", "setting": "[26]", "result": 10.6}, {"measurement": "glycan array binding signal (z-score)", "setting": "[27]", "result": -0.36}, {"measurement": "glycan array binding signal (z-score)", "setting": "[28]", "result": -0.056}]}
